Screening results (PubChem)
MCF10A rerep – inducers of DNA re-replication in MCF 10A breast cells; actives 2.9% (n = 350,000); Potency, µM (highest dose often 46.1 µM), for the others: at the highest dose activity, positive = re-replication, actives largely listed as activators; MCF 10A DNA re-replication, Hoechst nuclear intensity, 48 h; AID 624296; note: % of control where 0% means no effect; nearly all actives have a fitted effect of over 50% in size
ELG1 DNA repair – inhibitors of ELG1-dependent DNA repair in HEK293T cells. HEK293T ELG1-luciferase reporter, luminescence, 16 h; DNA damage induced by 5-fluorouridine. Potency, µM (series often up to 46.1 µM), for inactives: at the top dose activity change, negative = inhibition, usual class: inhibitors. actives 2.3% (n = 330,000); note: % is set by controls: 0 for no effect and ±100 for the full control effect; nearly all actives have a fitted effect of over 55% in size
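Step one: seed 2,000 cells per well. Step two: pin-transfer compound or DMSO alongside 5-fluorouridine. Step three: incubate 16 hr, 37 °C, 5% CO2. Step four: add ONE-Glo, wait 30 min, read luminescence.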
SW480 rereplic – inducers of DNA re-replication in SW480 colon cancer cells; SW480 DNA re-replication, Hoechst DNA content imaging, 48 h; Potency, µM (top dose mostly 46.1 µM), for inactives: at the highest dose re-replication activation, hits mostly activators; actives 1.8% (n = 340,000); AID 624297; note: % of control where 0% means no effect; nearly all actives have a fitted effect of over 55% in size
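250 cells/well; 23 nL cpd via pin tool; 48 hr, 37 C, 5% CO2; Hoechst 40 min; imager read of total nuclear intensity, ex 405/em 500-530 nm.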
KB-V1 MDR tox – KB-V1 MDR subline cytotoxicity. Potency, µM (doses to about 46.1 µM), usual class: cytotoxic. KB-V1 MDR cells viability, CellTiter-Glo, 72 h. AID 1347076. actives 3.4% (n = 400,000); note: % is set by controls: 0 for no effect and ±100 for the full control effect; nearly all actives have a fitted effect of over 60% in size
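In this primary screen, KB-V1 cells overexpressing P-gp are incubated with library compounds (lowest to highest concentration) for 72 h at 37 degrees C before a luminescent ATP viability read.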
KB-3-1 cytotox – KB-3-1 parental cell cytotoxicity. KB-3-1 viability, CellTiter-Glo ATP luminescence, 72 h. Potency, µM (titrated, usually from 46.1 µM), most hits filed as cytotoxic. actives 1.4% (n = 400,000). AID 1347075; note: % is set by controls: 0 for no effect and ±100 for the full control effect; nearly all actives have a fitted effect of over 60% in size
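KB-3-1 parental drug-naive adenocarcinoma cells in DMEM/10% FBS, incubated 72 h at 37 C with pin-transferred compounds across a concentration series. Viability by CellTiter-Glo luminescence; concentration-response curves fitted after normalization.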
ELG1 FLuc counter – luciferase inhibition in cell-free luciferin readout for ELG1 hits; cell-free firefly luciferase luminescence counter-screen, ViewLux; shares compounds with ELG1 DNA repair; actives 3% (n = 350); Potency, µM (series often up to 46.1 µM), for inactives: at the highest dose activity change, negative = inhibition, most hits filed as inhibitors; note: % is set by controls: 0 for no effect and ±100 for the full control effect
ELG1-Luc inh – confirmation of human ELG1-dependent DNA repair inhibitors. shares compounds with ELG1 DNA repair. HEK293T ELG1-luciferase levels, luminescence; cells co-treated with 5-fluorouridine. Potency, µM (doses to about 46.1 µM), for inactives: top-dose activity change, negative = inhibition, hits mostly inhibitors. actives 68% (n = 670). AID 624248; note: % is set by controls: 0 for no effect and ±100 for the full control effect; nearly all actives have a fitted effect of over 55% in size
ELG1 MMS Luc – confirmation of human ELG1 repair inhibitors, MMS stimulated. Potency, µM (top dose mostly 46.1 µM), without a hit: top-dose activity change, negative = inhibition, usual class: inhibitors. shares compounds with ELG1 DNA repair. actives 53% (n = 670). HEK293T luciferase-tagged ELG1 level, MMS stimulated; note: % is set by controls: 0 for no effect and ±100 for the full control effect; nearly all actives have a fitted effect of over 60% in size
ELG1 5-FU – confirmation of ELG1 repair inhibitors: viability with 5FU. shares compounds with ELG1 DNA repair. cell viability with 5-FU, ELG1-dependent repair. Potency, µM (titrated, usually from 46.1 µM), inactives show at the top dose activity change, negative = viability loss, hits mostly cytotoxic. 670 tested, under 10 active. AID 624250;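 note: ELG1-luc HEK293T cells cotreated with 5-fluorouridine at 10 µM final; viability measured 16 h after compound addition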
ELG1 MMS viab – confirmation of ELG1 repair inhibitors: viability with MMS; shares compounds with ELG1 DNA repair; Cell viability with MMS, ELG1-dependent DNA repair; Potency, µM (highest dose often 46.1 µM), for the others: at the top dose activity change, negative = viability loss, most hits filed as cytotoxic; actives 33% (n = 670);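 note: ELG1-luc HEK293T cells co-treated with 10 µM MMS; viability read 16 h after compound addition; % is set by controls: 0 for no effect and ±100 for the full control effect; nearly all actives have a fitted effect of over 60% in size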
ELG1 unstim viab – unstimulated viability counter-screen for ELG1 repair hits. shares compounds with ELG1 DNA repair. cell viability counter-screen, unstimulated, luminescence. Potency, µM (top dose mostly 45.9 µM), without a hit: top-dose activity change, negative = loss of viability, usual class: cytotoxic. actives 8% (n = 900). AID 624252;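 note: compound exposure lasted 16 hours before reading; % is set by controls: 0 for no effect and ±100 for the full control effect; nearly all actives have a fitted effect of over 55% in size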
FLuc enzyme – counter-screen for ELG1 repair inhibitors: firefly luciferase inhibition. shares compounds with ELG1 DNA repair. purified firefly luciferase, luminescence counter-screen. Potency, µM (titrated, usually from 57.5 µM), for the others: at the top dose activity, negative = inhibition, most hits filed as inhibitors. actives 10% (n = 350). AID 624253; note: % is set by controls: 0 for no effect and ±100 for the full control effect
An asterisk follows results filed as active; i = inactive; ? = inconclusive; . = no result shown; [ ] = dose if it differs, or a comment. Most compounds without a hit are left out; they make up all but 8.1% or so of the library. Calls come from the whole dose curve; as a rule, active = well fitted curve in the direction sought with a large enough effect; inconclusive = small, poorly fitted or top-dose-only effect, or another doubt; inactive = no such curve, though single readings can be large; an effect the other way counts as inactive or inconclusive. Potency is the fitted concentration of half-maximal effect.

SMILES | MCF10A rerep | ELG1 DNA repair | SW480 rereplic | KB-V1 MDR tox | KB-3-1 cytotox | ELG1-Luc inh | ELG1 MMS Luc | ELG1 5-FU | ELG1 MMS viab | ELG1 unstim viab | others
COc1cccc2cc(-c3cc(=O)oc4ccc(OCC(C)=O)cc34)oc12 | 0% | 2.6µM* | -9% | ? | i | 6.3µM* | 11µM* | 8% | -16% | ?
O=C(Oc1ccccc1/C=C\C(=O)c1cc2ccccc2o1)c1ccccc1 | ? | ? | ? | i | i | . | . | . | . | .
COc1cc(Cl)nn(-c2ccccc2)c1=O | 0% | 9% | 18% | i | i | . | . | . | . | .
O=C(N/N=C/c1cccc2nccnc12)c1ccncc1 | 10% | 3% | ? | i | i | . | . | . | . | .
COc1ccccc1CNC(=O)CCCCn1c(=O)c2ccccc2n(Cc2ccccc2F)c1=O | . | . | . | i | i | . | . | . | . | .
Cn1c(CCNC(=O)c2ccco2)nc2cc(NC(=O)c3ccco3)ccc21 | 7% | ? | 1% | i | i | . | . | . | . | .
COc1cccc(-c2nc(-c3ccc4c(c3)-c3ccccc3S4(=O)=O)c(-c3ccccc3)[nH]2)c1OC | ? | 2.6µM* | ? | i | i | 3.5µM* | -16% | ? | ? | -2%
CCCCCCC1(C)NC(=S)N(c2ccccc2)N1 (configuration not stated) | -8% | ? | -3% | i | ? | 19% | 24% | -8% | -15% | ?
COc1ccc(/C=N/NC(=O)Nc2cccc3nsnc23)cc1OC | ? | 2.6µM* | ? | ? | i | 2.8µM* | 22µM* | ? | ? | ?
O=C1/C(=C/c2cccnc2)SC(=S)N1N1CCOCC1 | 1% | 0% | -3% | i | i | . | . | . | . | .
NC(=O)c1ccc(N2CCN(S(=O)(=O)c3cccs3)CC2)c([N+](=O)[O-])c1 | 0% | 2.3µM* | -2% | i | ? | ? | 1µM* | -6% | 0.79µM* | 13µM*
CCc1ccc(-c2nc(CN3CCC(C(=O)N4CCN(c5ccccn5)CC4)CC3)c(C)o2)cc1 | ? | 4.1µM* | 4% | i | ? | 7.1µM* | 7.9µM* | -5% | 7.9µM* | ?
